Sampled rows, rich in hits. Any-hit rate of the full collection: about 2.4%.
Pol kappa inh – inhibitors of human DNA polymerase kappa. purified Pol kappa, fluorescent DNA synthesis assay, 10 min. Potency, µM (series often up to 107 µM), inactives show at the highest dose activity, negative = inhibition, hits mostly inhibitors. 0.53% of 400,000 active; also: % is scaled to controls: 0 for no effect and ±100 for the full control effect
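Kinetic fluorescence readout at 0 and 10 min followed reaction start with substrate at 50 nM final. Beforehand, enzyme (10 nM Pol kappa) stood 15 min with compound at room temperature; buffer-only wells were negative controls.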
Pol eta inh – inhibitors of human DNA polymerase eta; Potency, µM (series often up to 114 µM), for the others: top-dose activity change, negative = inhibition, usual class: inhibitors; Q9Y253; recombinant Pol eta, fluorescent DNA replication assay; 1.2% of 390,000 active; also: % is scaled to controls: 0 for no effect and ±100 for the full control effect
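Fluorescent replication assay: 50 nM final substrate added after a 15 min room-temperature compound preincubation with 10 nM enzyme. Signal taken at 0 min and again at 10 min.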
Pol beta inh – DNA polymerase beta (human) inhibition; Pol beta primer extension/strand displacement, fluorescence kinetic; 1.3% of 340,000 active; Potency, µM (series often up to 114 µM), for the others: at the top dose activity change, negative = inhibition, actives largely listed as inhibitors; also: % is scaled to controls: 0 for no effect and ±100 for the full control effect
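Pol beta (10 nM) and compounds were preincubated 15 min at room temperature, then 50 nM substrate (final) started primer extension/strand displacement. Reads were taken at 0 and 10 min; concentration-response data were fitted to a four-parameter Hill equation.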
FEN1 inh – blocks human flap endonuclease 1; P39748; Recombinant FEN1 flap cleavage, fluorescence, 15 min; Potency, µM (series often up to 114 µM), for inactives: top-dose activity change, negative = inhibition, most hits filed as inhibitors; 0.35% of 390,000 active; AID 588795; also: % is scaled to controls: 0 for no effect and ±100 for the full control effect; nearly all actives have a fitted effect of over 65% in size
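Steps: FEN1 (10 nM) dispensed; compound added by pin tool; 15 min at room temperature; substrate added to 50 nM final; reads at 0 min and 15 min; data normalized and fitted (four-parameter Hill).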
Pol iota inh – blocks human DNA polymerase iota activity; Q9UNA4; AID 588590; 1% of 390,000 active; Potency, µM (top dose mostly 115 µM), for the others: at the top dose activity, negative = inhibition, most hits filed as inhibitors; Pol iota fluorescent replication assay, 10 min
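Pol iota at 10 nM preincubated 15 min with compounds at room temperature; reaction started with fluorescent substrate, 50 nM final. Fluorescence read kinetically at 0 and 10 min; buffer-only wells as negative control.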
WRN helicase inh – WRN helicase (human) inhibition; Q14191; WRN helicase unwinding, fluorescent forked duplex, kinetic; Potency, µM (doses to about 114 µM), for inactives: top-dose activity change, negative = inhibition, hits mostly inhibitors; 0.46% of 360,000 active; AID 651768; also: % is scaled to controls: 0 for no effect and ±100 for the full control effect; nearly all actives have a fitted effect of over 55% in size
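Screening of the MLSMR collection measured strand separation of a quenched forked DNA duplex (100 nM) by 20 nM WRN with 2 mM ATP, all final. Compounds were preincubated with enzyme 15 min at room temperature.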
Numbers without * were called inactive; [ ] = dose if it differs, or a comment. Calls follow the shape of the dose curve; as a rule, active = well fitted curve in the direction sought with a large enough effect; inconclusive = small, poorly fitted or top-dose-only effect, or another doubt; inactive = no such curve, though single readings can be large; an effect the other way counts as inactive or inconclusive. Potency is read from the fitted curve at half-maximal effect.

For O=C(c1cnn(-c2ccc(F)cc2)c1-n1cccc1)N1CCN(c2ccccc2)CC1 the results were Pol kappa inh -7.0%, Pol eta inh -9.1%, Pol beta inh 29.0%, FEN1 inh -14.3% and Pol iota inh 21.0%.
`CCOc1ccc(-n2c(=O)c3c4c(sc3n(CC(=O)NC(C)CC)c2=O)CCC4)cc1` (stereo unspecified) gave Pol kappa inh 13.0%, Pol eta inh -6.6%, Pol beta inh 0.0%, FEN1 inh 2.7% and Pol iota inh 10.0%.
O=[N+]([O-])c1ccc(N/N=C/C=C/c2ccco2)cc1 was read as Pol kappa inh 7.6%, Pol eta inh -15.1%, FEN1 inh -0.7%, Pol iota inh -20.1% and WRN helicase inh 1.7%.
O=C(NCCc1ccc(Cl)cc1)c1ccc(Cn2c(=O)c3cccn3c3cccnc32)cc1 was read as Pol kappa inh -27.8%, Pol eta inh inconclusive, Pol beta inh 11.2µM*, FEN1 inh -4.1% and Pol iota inh inconclusive.
`Cc1ccc(NC(=O)c2cc(S(=O)(=O)N3CCCC3)cn2C)cc1C` gave Pol kappa inh 10.4%, Pol eta inh -4.4%, Pol beta inh -1.2%, FEN1 inh 4.9%, Pol iota inh 21.7% and WRN helicase inh 4.2%.
For CCCCn1c(NS(=O)(=O)c2ccc(C)cc2)c(S(=O)(=O)c2ccccc2)c2nc3ccccc3nc21 the results were Pol kappa inh -21.8%, Pol eta inh -29.5%, Pol beta inh -27.2%[57.1 µM], FEN1 inh -14.5%, Pol iota inh 10µM* and WRN helicase inh -18.8%.
`CCOC(=O)c1c(O)c2c([nH]c1=O)CCCC2` gave Pol kappa inh -9.2%, Pol eta inh -5.9%, Pol beta inh 13.8%, FEN1 inh -2.6%, Pol iota inh -12.5% and WRN helicase inh 7.8%.
Cc1nc(NC(=O)CSc2ccc(-c3nc4ccccc4[nH]3)cn2)sc1C was read as Pol kappa inh -16.6%, Pol eta inh -16.8%, Pol beta inh -10.7%, FEN1 inh -12.0%, Pol iota inh 155.1% and WRN helicase inh -6.0%.
Screening COc1ncc2nc(C)c(=O)n(-c3ccccc3)c2n1 returned Pol kappa inh 0.0%[60.1 µM].
Screening Cc1cccc(C(=O)Nc2ccc(C(=O)N/N=C/c3cccnc3)cc2)c1 returned Pol kappa inh -7.9%, Pol eta inh -14.1%, Pol beta inh 18.2%, FEN1 inh 6.8%, Pol iota inh 36.9% and WRN helicase inh -0.1%.
`CCOC(=O)Cn1c(=O)n(-c2ccccc2OC)c2nc(-c3ccccc3)nc(C(N)=O)c21` gave Pol kappa inh -11.2%[60.1 µM], Pol eta inh -16.2%, Pol beta inh -4.2%, FEN1 inh 5.3% and Pol iota inh 5.2%.
`Oc1ccc(-c2csc(Nc3ccccn3)n2)cc1O` gave Pol kappa inh inconclusive, Pol eta inh 17.8µM*, Pol beta inh 7.94µM*, FEN1 inh -23.8%, Pol iota inh inconclusive and WRN helicase inh -9.6%[11.6 µM].
Screening O=CN/C=C/c1cc(O)ccc1O returned Pol kappa inh 44.7µM*, Pol eta inh 50.1µM*, Pol beta inh inconclusive, FEN1 inh 17.8µM*, Pol iota inh 22.4µM* and WRN helicase inh -33.7%.
`C[N+]1(C)CC[C@@H](OC(=O)[C@@](O)(c2ccccc2)C2CCCC2)C1` gave Pol kappa inh -5.4%[12 µM].
`CC(=O)c1ccc(OCC(O)CN2CCN(CCN3C(=O)c4cccc5cccc(c45)C3=O)CC2)cc1` (stereo unspecified) gave Pol kappa inh -34.5%, Pol eta inh inconclusive, Pol beta inh 14.1µM*, FEN1 inh inconclusive, Pol iota inh inconclusive and WRN helicase inh 16.5%.
CCn1c(SCC(=O)Nc2cccc(NC(C)=O)c2)nnc1-c1ccco1 was read as Pol kappa inh -22.4%, Pol eta inh -9.3%, Pol beta inh 16.4%, FEN1 inh -5.1%, Pol iota inh 166.9% and WRN helicase inh -5.6%.
COC(=O)c1ccc(NC(=O)CN(C)S(=O)(=O)c2ccc3c(c2)CCCC(=O)N3)cc1 was read as Pol kappa inh 6.0%, Pol eta inh -11.5%, Pol beta inh 28.5%, FEN1 inh 7.9% and Pol iota inh 35.6%.
O=C(Nc1nc(-c2ccncc2)cs1)c1ccco1 was read as Pol kappa inh -12.7%, Pol eta inh inconclusive, Pol beta inh 39.8µM*, FEN1 inh 2.6%, Pol iota inh inconclusive and WRN helicase inh -12.6%[57.1 µM].
Screening Cc1ccc(S(=O)(=O)/N=C2\C=C(Nc3ccc(O)cc3)C(=O)c3ccccc32)cc1 returned Pol kappa inh -38.4%, Pol eta inh inconclusive, FEN1 inh inconclusive, Pol iota inh 44.7µM* and WRN helicase inh inconclusive.
`Cc1coc2c(C)c3oc(=O)c(CCC(=O)N[C@@H](C)C(=O)N[C@@H](Cc4ccccc4)C(=O)O)c(C)c3cc12` gave Pol kappa inh inconclusive, Pol eta inh 28.2µM*, Pol beta inh inconclusive, FEN1 inh -1.8%, Pol iota inh -12.1% and WRN helicase inh -18.2%.
`COc1ccccc1CNC(=O)c1ccc(CS(=O)(=O)c2ccc(C)cc2)o1` gave Pol kappa inh inconclusive, Pol eta inh 44.7µM*, Pol beta inh 89.1µM*, FEN1 inh -14.7%, Pol iota inh 70.8µM* and WRN helicase inh -15.0%.
CCCCCC(=O)Nc1cccc(C2=NOC3(C2)C[C@H](C(N)=O)N(C(=O)CC#N)C3)c1 (stereo partly specified) was read as Pol beta inh 39.8µM*.
Cc1nnc(N/N=C/c2c(Cl)cccc2Cl)n1N was read as Pol kappa inh 5.3%, Pol eta inh -18.4%, Pol beta inh -10.5%, FEN1 inh 12.0%, Pol iota inh 11.2µM* and WRN helicase inh -12.4%.
CC1(C)C=Cc2c(c3c(c4c(=O)c(-c5ccc(O)cc5)coc24)OC(C)(C)CC3)O1 was read as Pol kappa inh -8.9%, Pol eta inh -14.1%, Pol beta inh 11.2µM*, FEN1 inh -3.8%, Pol iota inh 3.5% and WRN helicase inh -2.1%.
For COc1cc(C2Nc3cccc4cccc(c34)N2)ccc1OC(C)=O the results were Pol kappa inh -19.5%, Pol eta inh 14.1µM*, Pol beta inh -21.5%, FEN1 inh 39.8µM*, Pol iota inh inconclusive and WRN helicase inh -29.7%.
